# Reference: PubChem BioAssay (NCI)
# This is part of a sample that, as a whole, favours compounds with a hit. Of some 79,000 tested, about 15% had one in any assay. Unmarked numbers belong to inactive results. Active and inactive are the calls of the source. Rule as the data show it: active = growth inhibition above about 70%; inactive = the rest.
# Tests used:
# [1] = NCI Yeast Anticancer Drug Screen. Data for the rad52 strain (AID 147);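 also: 0% = growth of vehicle-treated control cultures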; settings: S. cerevisiae rad52 mutant growth inhibition, stronger effect = higher value
# Method in brief: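 Compounds are applied to a genetically defined yeast strain lacking normal DNA damage repair, and inhibition of growth is expressed relative to cultures given vehicle only.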
# [2] = NCI Yeast Anticancer Drug Screen. Data for the wt1 strain (AID 149);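 also: 0% = growth of vehicle-treated wt1 cultures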; settings: S. cerevisiae wt1 strain (SPY 50644) growth inhibition, stronger effect = higher value
# Method in brief: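 wt1 strain grown with compound or vehicle; inhibition taken from the growth difference.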
# [3] = NCI Yeast Anticancer Drug Screen. Data for the rad50EPP+ strain (AID 151);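 also: 0% = growth of vehicle-treated control cultures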; settings: S. cerevisiae rad50 mutant strain, stronger effect = higher value
# Method in brief: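 Compounds were applied to the rad50EPP+ yeast strain, which bears a defined DNA repair alteration, and growth inhibition was determined relative to vehicle-treated cultures.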
# [4] = NCI Yeast Anticancer Drug Screen. Data for the mgt1 strain (AID 153); settings: S. cerevisiae mgt1 mutant growth inhibition, stronger effect = higher value
# Method in brief: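 Strain: mgt1 yeast, one of a set carrying defined DNA damage repair or cell cycle control alterations. Compound-treated growth compared with vehicle.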
# [5] = NCI Yeast Anticancer Drug Screen. Data for the rad50 strain (AID 155);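 also: 0% = growth of vehicle-only cultures of the same strain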; settings: S. cerevisiae rad50 strain growth inhibition, stronger effect = higher value
# Method in brief: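 DNA repair mutant yeast, compound exposure, growth read-out; inhibition is taken relative to vehicle.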
# [6] = NCI Yeast Anticancer Drug Screen. Data for the mec2-1 strain (AID 157); settings: S. cerevisiae mec2-1 strain, stronger effect = higher value
# Method in brief: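 Strain: mec2-1 (DNA repair/cell cycle alteration). Compound exposure, then growth measured; inhibition expressed relative to vehicle.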
# [7] = NCI Yeast Anticancer Drug Screen. Data for the rad14 strain (AID 159);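 also: 0% = growth of vehicle-treated control cultures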; settings: S. cerevisiae rad14 strain growth inhibition, stronger effect = higher value
# Method in brief: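 DNA repair-defective yeast, compound-exposed; % growth inhibition derived by comparison with vehicle-treated controls.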
# [8] = NCI Yeast Anticancer Drug Screen. Data for the sgs1 mgt1 strain (AID 161);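 also: 0% = growth of cultures given vehicle only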; settings: S. cerevisiae sgs1 mgt1 strain, stronger effect = higher value
# Method in brief: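 Genetically altered yeast, compound exposure, growth inhibition relative to vehicle.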
# [9] = NCI Yeast Anticancer Drug Screen. Data for the CLN2oe strain (AID 163);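 also: 0% = growth of vehicle-only control cultures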; settings: S. cerevisiae CLN2oe strain, stronger effect = higher value
# Method in brief: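 Growth of a genetically modified yeast strain is measured after compound exposure and compared with cultures given vehicle alone.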
# [10] = NCI Yeast Anticancer Drug Screen. Data for the cln2 rad14 strain (AID 165);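 also: 0% = growth equal to vehicle treated cultures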; settings: S. cerevisiae cln2 rad14 strain, stronger effect = higher value
# Method in brief: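 Compounds are applied to the cln2 rad14 yeast strain, and growth is then compared with that of vehicle-treated cultures to give inhibition.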
# [11] = NCI Yeast Anticancer Drug Screen. Data for the bub3 strain (AID 167); settings: S. cerevisiae bub3 mutant strain, stronger effect = higher value
# Method in brief: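 In this screen, a yeast mutant lacking normal mitotic checkpoint function is challenged with compound. Relative growth versus vehicle gives the inhibition value.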
# [12] = NCI Yeast Anticancer Drug Screen. Data for the wt2 strain (AID 169);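 also: 0% = growth of vehicle-treated yeast cultures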; settings: S. cerevisiae wt2 strain growth inhibition, stronger effect = higher value
# Method in brief: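 This strain belongs to a panel of yeast strains with defined genetic alterations in DNA damage repair or cell cycle control. Compounds are applied, and growth inhibition is measured against vehicle-treated cultures.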
# [13] = NCI Yeast Anticancer Drug Screen. Data for the mlh1 strain (AID 171);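 also: 0% = growth of vehicle-treated control cultures of the same strain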; settings: S. cerevisiae mlh1 strain growth inhibition, stronger effect = higher value
# Method in brief: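 Growth of the mutant yeast strain after compound exposure, expressed as inhibition relative to vehicle-only controls.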
# [14] = NCI Yeast Anticancer Drug Screen. Data for the sgs1 strain (AID 173);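 also: 0% = growth of vehicle-only control cultures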; settings: S. cerevisiae sgs1 mutant, stronger effect = higher value
# Method in brief: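 Growth of a yeast strain bearing a defined genetic alteration is measured after compound treatment. Inhibition is expressed relative to vehicle-only controls.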
# [15] = NCI Yeast Anticancer Drug Screen. Data for the mlh1 rad18 strain (AID 175); settings: S. cerevisiae mlh1 rad18 strain growth inhibition, stronger effect = higher value
# Method in brief: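 Read-out is yeast growth inhibition, calculated against vehicle-only controls. The compound was applied to a strain engineered with DNA damage repair alterations.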
# [16] = NCI Yeast Anticancer Drug Screen. Data for the rad18 strain (AID 177); settings: S. cerevisiae rad18 mutant growth inhibition, stronger effect = higher value
# Method in brief: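 Growth of the mutant yeast strain after compound exposure, normalised to vehicle-only cultures.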
# [17] = at 5.0 µM (retest, dose inferred, filed as 0.5)
# [18] = at 50.0 µM (retest, dose inferred, filed as 5.0)
structure (smiles),measurement,setting,value
O=C(Cc1ccccc1)NN1C(=O)C(Cl)C1c1cc(Br)cc(Br)c1O (stereo unspecified),growth inhibition,[1]; at 1.2 µM,4%
same,growth inhibition,[1]; at 3.7 µM,33%
same,growth inhibition,[1]; at 11.0 µM,92% (active)
same,growth inhibition,[1]; at 33.0 µM,93% (active)
same,growth inhibition,[1]; at 100.0 µM,88% (active)
same,growth inhibition,[2]; at 1.2 µM,-9%
same,growth inhibition,[2]; at 3.7 µM,-5%
same,growth inhibition,[2]; at 11.0 µM,73% (active)
same,growth inhibition,[2]; at 33.0 µM,94% (active)
same,growth inhibition,[2]; at 100.0 µM,89% (active)
same,growth inhibition,[3]; at 1.2 µM,-6%
same,growth inhibition,[3]; at 3.7 µM,1%
same,growth inhibition,[3]; at 11.0 µM,29%
same,growth inhibition,[3]; at 33.0 µM,56%
same,growth inhibition,[3]; at 100.0 µM,59%
same,growth inhibition,[4]; at 1.2 µM,-5%
same,growth inhibition,[4]; at 3.7 µM,14%
same,growth inhibition,[4]; at 11.0 µM,94% (active)
same,growth inhibition,[4]; at 33.0 µM,95% (active)
same,growth inhibition,[4]; at 100.0 µM,91% (active)
same,growth inhibition,[5]; at 1.2 µM,2%
same,growth inhibition,[5]; at 3.7 µM,20%
same,growth inhibition,[5]; [17],13%
same,growth inhibition,[5]; at 11.0 µM,81% (active)
same,growth inhibition,[5]; at 33.0 µM,91% (active)
same,growth inhibition,[5]; [18],94% (active)
same,growth inhibition,[5]; at 50.0 µM,97% (active)
same,growth inhibition,[5]; at 100.0 µM,84% (active)
same,growth inhibition,[6]; at 1.2 µM,-3%
same,growth inhibition,[6]; at 3.7 µM,19%
same,growth inhibition,[6]; [17],56%
same,growth inhibition,[6]; at 11.0 µM,95% (active)
same,growth inhibition,[6]; at 33.0 µM,95% (active)
same,growth inhibition,[6]; [18],94% (active)
same,growth inhibition,[6]; at 50.0 µM,97.3% (active)
same,growth inhibition,[6]; at 100.0 µM,92% (active)
same,growth inhibition,[7]; at 1.2 µM,-3%
same,growth inhibition,[7]; at 3.7 µM,-3%
same,growth inhibition,[7]; at 11.0 µM,85% (active)
same,growth inhibition,[7]; at 33.0 µM,93% (active)
same,growth inhibition,[7]; at 100.0 µM,92% (active)
same,growth inhibition,[8]; [17],61%
same,growth inhibition,[8]; [18],96% (active)
same,growth inhibition,[8]; at 50.0 µM,98% (active)
same,growth inhibition,[9]; at 1.2 µM,-6%
same,growth inhibition,[9]; at 3.7 µM,18%
same,growth inhibition,[9]; at 11.0 µM,95% (active)
same,growth inhibition,[9]; at 33.0 µM,94% (active)
same,growth inhibition,[9]; at 100.0 µM,86% (active)
same,growth inhibition,[10]; [17],46%
same,growth inhibition,[10]; [18],93% (active)
same,growth inhibition,[10]; at 50.0 µM,95.2% (active)
same,growth inhibition,[11]; at 1.2 µM,-8%
same,growth inhibition,[11]; at 3.7 µM,12%
same,growth inhibition,[11]; [17],98% (active)
same,growth inhibition,[11]; at 11.0 µM,94% (active)
same,growth inhibition,[11]; at 33.0 µM,96% (active)
same,growth inhibition,[11]; [18],96% (active)
same,growth inhibition,[11]; at 50.0 µM,97% (active)
same,growth inhibition,[11]; at 100.0 µM,87% (active)
same,growth inhibition,[12]; at 1.2 µM,-5%
same,growth inhibition,[12]; at 3.7 µM,10%
same,growth inhibition,[12]; at 11.0 µM,88% (active)
same,growth inhibition,[12]; at 33.0 µM,94% (active)
same,growth inhibition,[12]; at 100.0 µM,90% (active)
same,growth inhibition,[13]; at 1.2 µM,-3%
same,growth inhibition,[13]; at 3.7 µM,8%
same,growth inhibition,[13]; at 11.0 µM,90% (active)
same,growth inhibition,[13]; at 33.0 µM,95% (active)
same,growth inhibition,[13]; at 100.0 µM,92% (active)
same,growth inhibition,[14]; at 1.2 µM,4%
same,growth inhibition,[14]; at 3.7 µM,30%
same,growth inhibition,[14]; at 11.0 µM,92% (active)
same,growth inhibition,[14]; at 33.0 µM,93% (active)
same,growth inhibition,[14]; at 100.0 µM,88% (active)
same,growth inhibition,[15]; [17],47%
same,growth inhibition,[15]; [18],94% (active)
same,growth inhibition,[15]; at 50.0 µM,97.2% (active)
same,growth inhibition,[16]; at 1.2 µM,5%
same,growth inhibition,[16]; at 3.7 µM,27%
same,growth inhibition,[16]; at 11.0 µM,88% (active)
same,growth inhibition,[16]; at 33.0 µM,91% (active)
same,growth inhibition,[16]; at 100.0 µM,84% (active)
O=C(C(Cl)=C(N1CCCCC1)N1CCCCC1)C(Cl)Cl,growth inhibition,[1]; at 1.2 µM,2%
same,growth inhibition,[1]; at 3.7 µM,6%
same,growth inhibition,[1]; at 11.0 µM,5%
same,growth inhibition,[1]; at 33.0 µM,3%
same,growth inhibition,[1]; at 100.0 µM,2%
same,growth inhibition,[2]; at 1.2 µM,-2%
same,growth inhibition,[2]; at 3.7 µM,0%
same,growth inhibition,[2]; at 11.0 µM,-1%
same,growth inhibition,[2]; at 33.0 µM,-1%
same,growth inhibition,[2]; at 100.0 µM,1%
same,growth inhibition,[3]; at 1.2 µM,1%
same,growth inhibition,[3]; at 3.7 µM,1%
same,growth inhibition,[3]; at 11.0 µM,3%
same,growth inhibition,[3]; at 33.0 µM,3%
same,growth inhibition,[3]; at 100.0 µM,5%
same,growth inhibition,[4]; at 1.2 µM,-3%
same,growth inhibition,[4]; at 3.7 µM,-1%
same,growth inhibition,[4]; at 11.0 µM,-4%
same,growth inhibition,[4]; at 33.0 µM,-3%
same,growth inhibition,[4]; at 100.0 µM,2%
same,growth inhibition,[5]; at 1.2 µM,3%
same,growth inhibition,[5]; at 3.7 µM,6%
same,growth inhibition,[5]; [17],69%
same,growth inhibition,[5]; at 11.0 µM,-2%
same,growth inhibition,[5]; at 33.0 µM,5%
same,growth inhibition,[5]; [18],99% (active)
same,growth inhibition,[5]; at 50.0 µM,64.4%
same,growth inhibition,[5]; at 100.0 µM,3%
same,growth inhibition,[6]; at 1.2 µM,2%
same,growth inhibition,[6]; at 3.7 µM,-2%
same,growth inhibition,[6]; [17],11%
same,growth inhibition,[6]; at 11.0 µM,-3%
same,growth inhibition,[6]; at 33.0 µM,-6%
same,growth inhibition,[6]; [18],99% (active)
same,growth inhibition,[6]; at 50.0 µM,70.7% (active)
same,growth inhibition,[6]; at 100.0 µM,-2%
same,growth inhibition,[7]; at 1.2 µM,-3%
same,growth inhibition,[7]; at 3.7 µM,-1%
same,growth inhibition,[7]; at 11.0 µM,3%
same,growth inhibition,[7]; at 33.0 µM,-2%
same,growth inhibition,[7]; at 100.0 µM,-1%
same,growth inhibition,[8]; [17],-6%
same,growth inhibition,[8]; [18],99% (active)
same,growth inhibition,[8]; at 50.0 µM,85.2% (active)
same,growth inhibition,[9]; at 1.2 µM,2%
same,growth inhibition,[9]; at 3.7 µM,4%
same,growth inhibition,[9]; at 11.0 µM,3%
same,growth inhibition,[9]; at 33.0 µM,1%
same,growth inhibition,[9]; at 100.0 µM,9%
same,growth inhibition,[10]; [17],7%
same,growth inhibition,[10]; [18],99% (active)
same,growth inhibition,[10]; at 50.0 µM,23.9%
same,growth inhibition,[11]; at 1.2 µM,-5%
same,growth inhibition,[11]; at 3.7 µM,2%
same,growth inhibition,[11]; [17],-5%
same,growth inhibition,[11]; at 11.0 µM,9%
same,growth inhibition,[11]; at 33.0 µM,4%
same,growth inhibition,[11]; [18],99% (active)
same,growth inhibition,[11]; at 50.0 µM,68.1%
same,growth inhibition,[11]; at 100.0 µM,2%
same,growth inhibition,[12]; at 1.2 µM,-1%
same,growth inhibition,[12]; at 3.7 µM,1%
same,growth inhibition,[12]; at 11.0 µM,2%
same,growth inhibition,[12]; at 33.0 µM,2%
same,growth inhibition,[12]; at 100.0 µM,2%
same,growth inhibition,[13]; at 1.2 µM,-2%
same,growth inhibition,[13]; at 3.7 µM,-4%
same,growth inhibition,[13]; at 11.0 µM,2%
same,growth inhibition,[13]; at 33.0 µM,0%
same,growth inhibition,[13]; at 100.0 µM,1%
same,growth inhibition,[14]; at 1.2 µM,-50%
same,growth inhibition,[14]; at 3.7 µM,-3%
same,growth inhibition,[14]; at 11.0 µM,-2%
same,growth inhibition,[14]; at 33.0 µM,-4%
same,growth inhibition,[14]; at 100.0 µM,-1%
same,growth inhibition,[15]; [17],48%
same,growth inhibition,[15]; [18],99% (active)
same,growth inhibition,[15]; at 50.0 µM,81.3% (active)
same,growth inhibition,[16]; at 1.2 µM,-2%
same,growth inhibition,[16]; at 3.7 µM,1%
same,growth inhibition,[16]; at 11.0 µM,-2%
same,growth inhibition,[16]; at 33.0 µM,-15%
same,growth inhibition,[16]; at 100.0 µM,-1%
